Inconclusive results are not listed. The source made the active and inactive calls. Calls come from the whole dose curve; as a rule, active = well fitted inhibition curve with a large enough effect; inconclusive = small, poorly fitted or top-dose-only effect; inactive = no such curve, though single readings can be large or run the other way.
Target: Luciferin 4-monooxygenase (Photinus pyralis) (UniProt P08659)
Test: Confirmatory firefly luciferase (FLuc) qHTS assay for identification of artifact compounds;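 for activity change, negative = inhibition: 0% = DMSO and -100% = no enzyme control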
Conditions: purified FLuc enzyme, luminescence, 5 min; series mostly up to 38.9 µM; activity change, negative = inhibition: at the top concentration
Outline: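 Purified Photinus pyralis luciferase (10 nM) with D-luciferin and ATP each 10 uM, pH 7.6 Tris-acetate; compounds preincubated 15 min with substrate, 5 min after enzyme; luminescence normalized to no-enzyme and DMSO, 4-parameter Hill fit.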
Potency is the fitted concentration of half-maximal effect.

Activity change, negative = inhibition, inactive:
COc1ccc(NC(=O)c2cc(-c3ccccc3O)no2)cc1 28.6%
C[C@H](NC(c1ccc(F)cc1)c1ccc2cccnc2c1O)c1ccccc1 (stereo partly specified) -7.17%
O=C(Cc1ccccc1)Nc1ccc2oc(-c3cccnc3)nc2c1 -9.51% [at 78.4 µM]
Cc1nnc(NC(=O)c2nc(S(=O)(=O)Cc3ccccc3)ncc2Cl)s1 2.84%
CC(=O)Nc1oc(-c2cccc3ccccc23)nc1C#N 59.2%
CC(NC(=O)CSc1nc(-c2ccccc2F)nc2cc(=O)[nH]n12)c1nc2ccccc2n1C (stereo unspecified) -1.81%
COc1ccc(NC(=O)Cn2c(=O)n(CCc3ccccc3)c(=O)c3c4c(sc32)CCCC4)cc1 2.55%
COC(=O)c1scc(-c2ccc(C)cc2)c1S(=O)(=O)Nc1ccc(NC(C)=O)cc1 1.57%
CCc1ccccc1NC(=O)c1nc(-c2ccncc2)no1 44.2%
Cc1nc(CC(=O)Nc2ccc(C)c(C)c2)cs1 -0.339%
Clc1ccc(-c2noc3ncnc(N4CCCCC4)c23)cc1 3%
Cc1ccc(-c2nc(S(=O)(=O)c3ccc(C)cc3)c(N3CCCCC3)o2)cc1 -2.08%
COc1ccc2cc3cc(C(=O)N4CCN(c5ccccc5F)CC4)oc3nc2c1 -0.424%
CCOc1ccc(N=C(C)Nc2ccc(OCC)cc2)cc1 -1.18%
COc1cccc(-c2nnc(Nc3nc4ccc(OC)cc4s3)o2)c1 1.25%
O=C(Nc1ccccc1-c1nc2ccccc2s1)c1cc(Cl)cc(Cl)c1 -0.169%
COc1cccc(NC(=O)CSc2nc3cc(OC)c(OC)cc3c3nc(-c4ccccc4)nn23)c1 -2.25%
Cn1c(=O)[nH]c2cc(-c3noc(-c4cccc(Cl)c4)n3)ccc21 53%
CC(=O)c1ccc(NS(=O)(=O)c2ccc(-c3cc(C)no3)s2)cc1 1.7%
NCCCNCCCCNCCCNC(=O)CCc1ccc(O)cc1 2.14% [at 7.25 µM]

Potency, active:
CCN(Cc1cccc(S(=O)(=O)O)c1)c1ccc(C(=C2C=CC(=[N+](CC)Cc3cccc(S(=O)(=O)O)c3)C=C2)c2ccccc2S(=O)(=O)[O-])cc1 12.2 µM

Reference: PubChem BioAssay AID1845227 (National Center for Advancing Translational Sciences (NCATS), 2023)
